Screens as filed in PubChem BioAssay.
Compounds with a hit are over-represented: about 11% of the library has one in this group of screens.
RORgamma inh: ROR gamma (mouse) transcription inhibition; P51450; Drosophila S2 Gal4-RORgamma UAS-luciferase reporter, 20 h; Potency, µM (titrated, usually from 53.6 µM), hits mostly inhibitors; 5.4% of 310,000 active; AID 2551; note: nearly all actives have a fitted effect of over 60% in size
Target sequence (P51450 whole entry, looked up, the tested form may be a part): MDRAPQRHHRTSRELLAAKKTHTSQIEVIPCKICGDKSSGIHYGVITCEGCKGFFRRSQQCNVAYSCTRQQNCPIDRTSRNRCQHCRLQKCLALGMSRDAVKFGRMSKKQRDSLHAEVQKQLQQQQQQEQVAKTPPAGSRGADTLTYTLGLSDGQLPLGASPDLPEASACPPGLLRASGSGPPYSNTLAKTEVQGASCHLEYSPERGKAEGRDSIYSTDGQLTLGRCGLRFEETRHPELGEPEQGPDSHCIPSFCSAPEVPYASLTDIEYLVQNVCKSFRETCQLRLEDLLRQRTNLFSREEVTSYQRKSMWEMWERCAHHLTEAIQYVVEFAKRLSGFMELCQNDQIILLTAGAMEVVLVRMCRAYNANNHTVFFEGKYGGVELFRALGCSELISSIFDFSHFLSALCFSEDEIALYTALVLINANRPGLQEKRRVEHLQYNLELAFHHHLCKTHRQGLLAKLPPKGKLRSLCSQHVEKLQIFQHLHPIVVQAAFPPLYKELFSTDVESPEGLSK
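Stably transfected Drosophila Schneider cells are the test system, with ROR gamma fused to Gal4 and luciferase under UAS control; luminescence is read after 20 hr of 700 uM copper sulfate induction at ambient temperature.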
IL-1B inflam inh: blocks inflammasome-driven IL-1 beta release | THP-1 LPS/ATP IL-1B secretion, AlphaLISA, 16 h; stronger effect = lower value | activity change, % at 57.5 µM | 4.7% of 360,000 active | AID 743279; in the data active = activity change below about -50%; inconclusive = mostly about -30% to -49%
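Secreted IL-1B measured by AlphaLISA bead assay after 16 h compound exposure of THP-1 cells; compounds (final up to 57.5 uM) added 1 h before LPS (250 ng/mL) and ATP (1.25 mM) stimulation; lower signal means less secretion.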
MCF10A rerep: induces DNA re-replication in MCF 10a normal breast cells; 2.9% of 350,000 active; Potency, µM (top dose mostly 46.1 µM), hits mostly activators; MCF 10A DNA re-replication, Hoechst nuclear intensity, 48 h; note: nearly all actives have a fitted effect of over 50% in size
VP16 counter: inhibits Gal4-VP16 luciferase reporter, ROR gamma counter-screen | Drosophila S2 Gal4-VP16 UAS-luciferase, luminescence, 20 h | Potency, µM (highest dose often 53.6 µM), hits mostly inhibitors | 3.5% of 310,000 active | AID 2546;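 note: Gal4-VP16 expression switched on by copper sulfate through the metallothionein promoter; nearly all actives have a fitted effect of over 50% in size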
SW480 rereplic: inducers of DNA re-replication in SW480 colon cancer cells | SW480 DNA re-replication, Hoechst DNA content imaging, 48 h | Potency, µM (highest dose often 46.1 µM), hits mostly activators | 1.8% of 340,000 active; note: nearly all actives have a fitted effect of over 55% in size
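Compounds, transferred as 23 nL by pin tool, were incubated with cells for 48 hr; DNA content per nucleus was then quantified by Hoechst staining and fluorescence plate imaging.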
Numbers stand for hits; 0 = inactive; ? = inconclusive; - = no result given; [ ] = remark or other dose. Unless noted, calls come from the whole dose curve; as a rule, active = well fitted curve in the direction sought with a large enough effect; inconclusive = small, poorly fitted or top-dose-only effect, or another doubt; inactive = no such curve, though single readings can be large; an effect the other way counts as inactive or inconclusive.

SMILES | RORgamma inh | IL-1B inflam inh | MCF10A rerep | VP16 counter | SW480 rereplic
COc1cccc(-n2cc(C(=O)NC(C)C)c3ccccc3c2=O)c1 | 0 | 0 | 0 | 0 | 0
C=CC[C@@H](CC(=O)N[C@@H](CO)Cc1ccccc1)C(=O)N[C@H](COC(=O)[C@@H](CC=C)CC(=O)OC(C)(C)C)Cc1c[nH]c2ccccc12 | - | ? | 16.4µM | - | ?
Cc1ccccc1/C(N)=N/OC(=O)N1c2ccccc2Sc2ccccc21 | ? | 0 | 0 | ? | 0
O=C(Cc1ccccc1)N/N=C/c1ccccc1OCc1ccc(Cl)cc1 | 0 | 0 | 0 | 0 | ?
O=C(Nc1cccc(S(=O)(=O)N2CCCC2)c1)[C@@H]1O[C@H](CO)[C@H](O)[C@H](O)[C@H]1O | - | 0 | - | - | -
COc1ccc(NC(=O)N(C)C[C@H]2Oc3ccc(NC(=O)Nc4c(C)noc4C)cc3C(=O)N([C@H](C)CO)C[C@@H]2C)cc1 | - | 0 | 0 | - | 0
Clc1cccc(Nc2nc(-c3ccncc3)cs2)c1 | 0 | -61 | ? | 0 | 15µM
CCOC(=O)c1cnc(-n2nc(C)cc2C)nc1NCCO | ? | 0 | 0 | 0 | 0
COc1cccc(-c2nnc(NC(=O)c3ccc(S(=O)(=O)N4CC(C)OC(C)C4)cc3)o2)c1 (stereo not given) | 0.56µM | 0 | ? | 1µM | ?
CCNC(=S)N(Cc1cc2c(C)ccc(C)c2[nH]c1=O)C1CCCC1 | 0 | 0 | ? | 0 | 3.7µM
Cc1ccc(C(=O)c2oc3ccccc3c2N)cc1 | 0 | 0 | 10µM | 0 | ?
S=c1nccc(-c2cccs2)[nH]1 | 4µM | 0 | 0 | 7.9µM | 0
COc1cc(/C=C/C(=O)c2ccc(Cl)s2)cc(OC)c1O | ? | -105.0 | ? | 0 | ?
O=c1cc(-c2ccccc2)[nH]c2ccc(F)cc12 | ? | 0 | 2.06µM | 0 | 1.64µM
COc1ccc(C2=Nc3ccccc3C2(O)CCN2C(=O)c3ccccc3C2=O)cc1 (stereo not given) | - | 0 | 0 | - | 0
COc1ccc(-n2c(=O)c3c4c(sc3n(CC(=O)Nc3cc(C)[nH]n3)c2=O)CCC4)c(OC)c1 | 0 | 0 | 0 | 0 | ?
CCCCCCCCCCCCCCCCCC(=O)OCC(C)O (stereo not given) | 0 | - | 0 | 0 | 0
COc1ccc(OC)c(C2=Nn3c(nnc3-c3ccc(OC)c(OC)c3)SC2)c1 | 0 | - | - | 0 | -
CCOc1ccc(NC(=O)CN(C)C(=O)C(C)Oc2ccc(Cl)cc2)cc1OCC (stereo not given) | - | 0 | 0 | - | 0
CC(C)Nc1nc(NCc2ccccc2)c2sccc2n1 | - | -101.2 | - | - | -
O=[N+]([O-])c1ccccc1Oc1ccc(Cl)c2cccnc12 | ? | 0 | 0 | 0 | 0
CCN(CC(=O)Nc1c(F)cccc1F)C(=O)C1COc2ccccc2O1 (stereo not given) | - | 0 | 0 | - | 0
CCC(C)Oc1ccccc1C1CC(=O)NC2=C1C(=O)CCC2 (stereo not given) | 0 | 0 | ? | 0 | 18.4µM
CCN1CCc2c(OCC(=O)N3N=C(c4cccs4)CC3c3ccc(F)cc3)cccc2C1=O (stereo not given) | 0 | -57 | 0 | 0 | 0
CC(NC(=O)c1cccc(S(=O)(=O)N2CCN(Cc3ccccc3)CC2)c1)c1ccc(Cl)cc1 (stereo not given) | - | 0 | 0 | - | 0
SMILES | RORgamma inh | IL-1B inflam inh | MCF10A rerep | VP16 counter | SW480 rereplic
C/C(=N\NC(=O)c1ccc(F)cc1)c1ccc(N2CCOCC2)cc1 | 0 | 0 | 0 | 0 | 0
CCc1ccc(OCC(=O)Nc2ccc3c(c2)OCCO3)cc1 | 0 | 0 | 0 | 0 | 0
COc1ccc2c(c1)c(/C=N/Nc1nc3ccccc3[nH]1)c(C)n2C | 3.5µM | -98 | 21µM | 16µM | ?
O=C(CCNC(=O)c1ccccc1Cl)Nc1nc2ccccc2[nH]1 | - | 0 | 0 | - | 0
Cc1ccc(C(=O)OCC(=O)N2CCCC2)cc1 | 0 | 0 | 0 | 0 | 0
COc1cccc(C(=O)Nc2ccc3[nH]ncc3c2)c1 | 0 | -57 | 0 | 0 | 0
